Measured values published in ChEMBL document CHEMBL3433997, “St. Jude Leishmania screening dataset” (2016).

Each compound was assayed against Glucose transporter (Leishmania mexicana) (UniProt O61059) (assay: ST_JUDE_LEISH: Cytotoxicity at 2uM final concentration against transgenic Leishmania Mexicana promastigotes LmGT2 that are glucose transport deficient and complemented with the L. Mexicana glucose transporter 2. Activity is measured by DNA content using SYBR green in vitro).
Assay type: functional

Structure (SMILES)	inhibition [%]
O=S(=O)(NCCN1CCCC1)c1ccc(-c2ccc(CNCc3ccsc3)cc2)cc1	5.55
CCN1CCc2nc3ccccc3c(C(=O)Nc3ccc(C#N)cc3)c2C1	-1.04
O=C(Nc1cccc(CN2CCN(C(=O)c3ccccc3)CC2)c1)c1cccs1	3.92
CN(C)CCOc1ccc2c(=O)cc(CCc3cccc(F)c3F)n(CC(=O)N(C)Cc3ccc(-c4ccc(C(F)(F)F)cc4)cc3)c2c1	0.06
CCNc1cc(C(=O)N[C@@H](Cc2ccccc2)[C@H](O)CNC2(Cc3cccc(Cl)c3)CCC2)cc(N2CCCCS2(=O)=O)c1	2.93
COc1ccccc1CNc1ccnc(NCCc2cccc(C(F)(F)F)c2)n1	2.54
FC(F)(F)c1ccc2[nH]c(-c3ccc(-c4ccc(CNCCc5ccncc5)cc4)cc3)nc2c1	0.57
CC(C)C[C@@H](/C=N/NC(N)=O)NC(=O)[C@H](CC(C)C)NC(=O)[C@H](CC(C)C)NC(=O)OCc1ccccc1	4.41
NC1CCN(CCc2ccc(NS(=O)(=O)c3ccc(-c4ccccc4)cc3)cc2)CC1	0.08
Cc1ccc(Cl)cc1NC(=O)c1c(-c2ccccc2Cl)noc1C	-0.61
O=C(Nc1ccccc1)c1nn(CCCN2CCC(N3CCCC3)CC2)cc1-c1ccc(Cl)c(Cl)c1	0.89
c1ccc2[nH]c(-c3ccc(-c4ccc(CNCCc5ccncc5)cc4)s3)nc2c1	2.3
CN(C)C(=O)c1ccc(CN(Cc2ccc3c(c2)OCCO3)Cc2ccc3c(c2)OCO3)cc1	3.97
COc1cc(NC(=O)N2CCc3cc(OC)c(OCCN4CCCCC4)cc32)cc(C(F)(F)F)c1	9.77
